According to PubChem BioAssay (Tox21):
Results filed as inconclusive are left out. Active and inactive are the calls of the source. Unless noted, calls follow the shape of the dose curve; as a rule, active = well fitted curve in the direction sought with a large enough effect in the repeat runs; inconclusive = weak or mixed curves; inactive = flat fitted curve, though single readings scatter.

What was measured:
[1] = qHTS assay to test for compound auto fluorescence at 535 nm (green) in HEK293 cells (AID 720680)
[2] = qHTS assay to test for compound auto fluorescence at 460 nm (blue) in HEK293 cell free culture (AID 720681)
In short: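 Blue fluorescence (Ex 405/Em 460 nm, triamterene-equivalent) was read immediately after pin transfer of compound or DMSO into medium (DMEM, 10% FBS) without cells.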

[3] = qHTS assay to test for compound auto fluorescence at 535 nm (green) in HEK293 cell free culture (AID 720682)
In short: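 Fluorescein serves as the green reference fluorophore; each compound's intrinsic emission at 535 nm (excitation 485 nm) is reported as an equivalent amount of that dye, measured in serum-containing DMEM without cells.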

[4] = qHTS assay to test for compound auto fluorescence at 590 nm (red) in HEK293 cell free culture (AID 720683)
In short: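 Red-channel autofluorescence of compounds in culture medium (DMEM, 10% FBS), no cells, measured at 540/590 nm. Rose Bengal sodium is the reference fluorophore for equivalence.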

[5] = qHTS assay to test for compound auto fluorescence at 590 nm (red) in HepG2 cell free culture (AID 720684)
In short: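 Plate contents were MEM with 10% FBS plus test compound or DMSO, no cells. Fluorescence was recorded with 540 nm excitation and 590 nm emission.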

[6] = qHTS assay to test for compound auto fluorescence at 460 nm (blue) in HepG2 cell free culture (AID 720685)
In short: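 Compound (23 nL) or DMSO pinned into cell-free MEM with 10% FBS; blue fluorescence read at 405/460 nm excitation/emission, expressed as auto-fluorescence equivalency to triamterene.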

[7] = qHTS assay to test for compound auto fluorescence at 535 nm (green) in HepG2 cell free culture (AID 720686)
[8] = qHTS assay to test for compound auto fluorescence at 460 nm (blue) in HepG2 cells (AID 720687)
In short: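 Blue-channel autofluorescence (Ex/Em 405/460 nm, triamterene-equivalent) was measured after 1 hr compound exposure at 37 C, 5% CO2. Cells were HepG2, plated overnight at 37 C in MEM plus 10% FBS.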

[9] = molecular target: Glucocorticoid receptor (Homo sapiens) (UniProt P04150); assay: qHTS assay to identify small molecule agonists of the glucocorticoid receptor (GR) signaling pathway (AID 720691; active = well fitted activation curve with a large enough effect in the signal ratio in the repeat runs, not every such curve was filed as active; the % refers to the signal ratio)
In short: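 qHTS in GR-bla HeLa cells: 4 h settling at 37 C/5% CO2, 18 h compound incubation at 37 C, 2 h LiveBLAzer B/G FRET substrate at room temperature, fluorescence intensity measured.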

[10] = molecular target: Glucocorticoid receptor (Homo sapiens) (UniProt P04150); assay: qHTS assay to identify small molecule antagonists of the glucocorticoid receptor (GR) signaling pathway (AID 720692; active = well fitted inhibition curve with a large enough effect in the signal ratio in the repeat runs, not every such curve was filed as active; the % refers to the signal ratio)
In short: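 Inhibition of glucocorticoid signalling is measured in HeLa cells with a GRE-controlled beta-lactamase reporter; cells are co-treated with compound and 5 nM dexamethasone (final) for 18 h before FRET substrate readout.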
% is scaled to controls: 0 for no effect and ±100 for the full control effect.

Chain of Glucocorticoid receptor (Homo sapiens) (P04150 whole entry, looked up): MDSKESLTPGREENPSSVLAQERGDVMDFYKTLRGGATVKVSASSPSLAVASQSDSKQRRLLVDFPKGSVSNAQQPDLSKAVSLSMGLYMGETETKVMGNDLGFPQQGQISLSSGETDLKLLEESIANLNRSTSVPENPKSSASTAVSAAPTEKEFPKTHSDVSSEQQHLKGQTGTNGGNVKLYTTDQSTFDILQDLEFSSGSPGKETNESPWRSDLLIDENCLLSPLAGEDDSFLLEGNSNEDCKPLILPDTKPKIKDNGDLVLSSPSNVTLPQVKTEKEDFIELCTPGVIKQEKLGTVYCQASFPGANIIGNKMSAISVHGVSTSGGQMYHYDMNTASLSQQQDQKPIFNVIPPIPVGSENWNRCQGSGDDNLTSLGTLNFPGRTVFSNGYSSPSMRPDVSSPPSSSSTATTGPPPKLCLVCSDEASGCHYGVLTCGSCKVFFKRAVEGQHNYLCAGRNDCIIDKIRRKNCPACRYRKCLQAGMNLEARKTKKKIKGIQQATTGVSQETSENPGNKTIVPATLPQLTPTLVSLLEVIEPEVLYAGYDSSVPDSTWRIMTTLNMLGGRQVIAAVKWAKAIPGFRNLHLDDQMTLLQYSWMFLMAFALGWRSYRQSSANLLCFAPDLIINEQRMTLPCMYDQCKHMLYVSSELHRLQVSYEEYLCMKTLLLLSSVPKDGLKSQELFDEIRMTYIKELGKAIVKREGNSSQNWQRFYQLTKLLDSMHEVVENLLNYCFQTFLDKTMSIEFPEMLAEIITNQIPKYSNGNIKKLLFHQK

COCC(=O)Nc1c(I)c(C(=O)NCC(O)CO)c(I)c(C(=O)N(C)CC(O)CO)c1I (configuration not stated)
inactive: fluorescence, % of fluorescein [1] -0.025% [at 18.6 µM] | fluorescence, % of fluorescent control [2] -0.0015% [at 18.6 µM] | activity change [3] 0.0796% [at 18.6 µM] | fluorescence, % of fluorescent control [4] 0.0121% [at 18.6 µM] | fluorescence, % of Rose Bengal [5] 0.0461% [at 18.6 µM] | fluorescence, % of fluorescent control [6] -0.109% [at 18.6 µM] | fluorescence, % of fluorescein control [7] -0.084% [at 18.6 µM] | fluorescence, % of fluorescent control [8] -0.143% [at 18.6 µM]

CCOC(=O)CCc1ccccc1
inactive: outcome [1] | outcome [2] | outcome [3] | outcome [4] | outcome [5] | outcome [6] | outcome [7] | outcome [8]

CC(=O)Nc1ccc(C)cc1
inactive: outcome [1] | outcome [2] | outcome [3] | outcome [4] | outcome [5] | outcome [6] | outcome [7]

Nc1cc(C(=O)O)ccc1Cl
inactive: outcome [1] | outcome [2] | outcome [3] | outcome [4] | outcome [5] | outcome [6] | outcome [7] | outcome [8]

CCCOCCOCCOCCO
inactive: outcome [1] | outcome [2] | outcome [3] | outcome [4] | outcome [5] | outcome [6] | outcome [7] | outcome [8]

c1ccc(CNc2ncnc3nc[nH]c23)cc1
inactive: outcome [1] | outcome [2] | outcome [3] | outcome [4] | outcome [5] | outcome [6] | outcome [7] | outcome [8] | Potency [9]

CCCC(C)CC (configuration not stated)
inactive: outcome [1] | outcome [2] | outcome [3] | outcome [4] | outcome [5] | outcome [6] | outcome [7] | outcome [8]

CNCc1ccccc1
inactive: outcome [1] | outcome [2] | outcome [3] | outcome [4] | outcome [5] | outcome [6] | outcome [7] | outcome [8]

CC(C)=CC(C)(C)C
inactive: outcome [1] | outcome [2] | outcome [3] | outcome [4] | outcome [5] | outcome [6] | outcome [7] | outcome [8] | Potency [9]

CCCCCCCCCCC
inactive: outcome [1] | outcome [2] | outcome [3] | outcome [4] | outcome [5] | outcome [6] | outcome [7] | outcome [8] | Potency [9] | outcome [10]

Cc1ccc(S(=O)(=O)NC(=O)NC2CCCCCCC2)cc1
inactive: outcome [1] | outcome [2] | outcome [3] | outcome [4] | outcome [5] | outcome [6] | outcome [7] | outcome [8] | Potency [9]

Nc1ccnc(=O)[nH]1
inactive: outcome [1] | outcome [2] | outcome [3] | outcome [4] | outcome [5] | outcome [6] | outcome [7] | outcome [8] | Potency [9] | outcome [10]

C=CCCCCCCCCCCC
inactive: fluorescence, % of fluorescein [1] 0.0165% [at 3.72 µM] | fluorescence, % of fluorescent control [2] -0.158% [at 3.72 µM] | activity change [3] 0.0052% [at 3.72 µM] | fluorescence, % of fluorescent control [4] -0.0144% [at 3.72 µM] | fluorescence, % of Rose Bengal [5] 0.0242% [at 3.72 µM] | fluorescence, % of fluorescent control [6] 0.0228% [at 3.72 µM] | fluorescence, % of fluorescein control [7] 0.0296% [at 3.72 µM] | fluorescence, % of fluorescent control [8] -0.017% [at 3.72 µM] | activation [9] -0.645% [at 6.9 µM] | activity change, negative = inhibition [10] -6.37% [at 7.04 µM]

CC(C)c1ccccc1O
inactive: outcome [1] | outcome [2] | outcome [3] | outcome [4] | outcome [5] | outcome [6] | outcome [7] | outcome [8] | Potency [9] | outcome [10]

C[C@H](CCC(=O)NCC(=O)O)[C@H]1CC[C@H]2[C@@H]3[C@H](O)C[C@@H]4C[C@H](O)CC[C@]4(C)[C@H]3C[C@H](O)[C@]12C
inactive: outcome [1] | outcome [2] | outcome [3] | outcome [4] | outcome [5] | outcome [6] | outcome [7] | outcome [8] | Potency [9] | outcome [10]

CN[C@@H]1[C@@H](O)[C@@H](O[C@@H]2[C@H](O)[C@H](O[C@H]3OC(CN)=CC[C@H]3N)[C@@H](N)C[C@H]2N)OCC1(C)O (some centres not stated)
inactive: outcome [1] | outcome [2] | outcome [3] | outcome [4] | outcome [5] | outcome [6] | outcome [7] | outcome [8] | Potency [9] | outcome [10]

O=C(c1ccc2c(c1)C(=O)OC2=O)c1ccc2c(c1)C(=O)OC2=O
inactive: outcome [1] | outcome [2] | outcome [3] | outcome [4] | outcome [5] | outcome [6] | outcome [7] | outcome [8] | Potency [9] | outcome [10]

C=CCOCC(CO)(COCC=C)COCC=C
inactive: outcome [1] | outcome [2] | outcome [3] | outcome [4] | outcome [5] | outcome [6] | outcome [7] | outcome [8] | Potency [9] | outcome [10]

O=[Si]=O
inactive: outcome [1] | outcome [2] | outcome [3] | outcome [4] | outcome [5] | outcome [6] | outcome [7] | outcome [8] | Potency [9] | outcome [10]

COCCOCCOCCOC
inactive: outcome [1] | outcome [2] | outcome [3] | outcome [4] | outcome [5] | outcome [6] | outcome [7] | outcome [8] | Potency [9] | outcome [10]

CCCCCCCCCCCCCC(=O)OC
inactive: outcome [1] | outcome [2] | outcome [3] | outcome [4] | outcome [5] | outcome [6] | outcome [7] | outcome [8] | Potency [9] | outcome [10]

Cc1ncc([N+](=O)[O-])n1CC(O)CCl (configuration not stated)
inactive: fluorescence, % of fluorescein [1] -0.0185% [at 18.6 µM] | fluorescence, % of fluorescent control [2] -0.008% [at 18.6 µM] | activity change [3] 0.017% [at 18.6 µM] | fluorescence, % of fluorescent control [4] -0.0564% [at 18.6 µM] | fluorescence, % of Rose Bengal [5] 0.0054% [at 18.6 µM] | fluorescence, % of fluorescent control [6] -0.0905% [at 18.6 µM] | fluorescence, % of fluorescein control [7] -0.0146% [at 18.6 µM] | fluorescence, % of fluorescent control [8] -0.0428% [at 18.6 µM] | Potency [9] | outcome [10]
